Reference: PubChem BioAssay (NCATS)
Records with an inconclusive call do not appear. Entries that show only a call come without a potency. A number with no mark means an inactive call. The source made the active and inactive calls. The call rests on the fitted dose curve; in most records, active means well fitted curve in the direction sought with a large enough effect; inconclusive means small, poorly fitted or top-dose-only effect, or another doubt; inactive means no such curve, though single readings can be large; an effect the other way counts as inactive or inconclusive.

What was measured:
[1] = qHTS of pediatric cancer cell lines to identify multiple opportunities for drug repurposing: Primary screen for Saos-2 cells (AID 1347097); further: nearly all actives have a fitted effect of over 40% in size
In short: (§1)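 500-1,000 cells/well; 5 h pre-incubation 37 °C/5% CO2; compound pinned; 48 h; CellTiter-Glo, 15 min RT; luminescence. MIPE 11-pt from 0.78 nM, NPC 8-pt from 0.59 nM final. Bortezomib 2.3 µM final as positive control.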

[2] = qHTS of pediatric cancer cell lines to identify multiple opportunities for drug repurposing: Primary screen for SK-N-SH cells (AID 1347098);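 further: DMSO served as neutral control and bortezomib at 2.3 µM as positive control; nearly all actives have a fitted effect of over 65% in size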
In short: (§2)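 Cells (500-1,000/well) rested 5 h, then received compounds for 48 h; metabolically active cells were measured by CellTiter-Glo luminescence. Final concentrations spanned up to 46 µM (MIPE, 11-point) or 0.59 nM-46 µM (NPC, 8-point) in primary screens, 11-point in follow-ups.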

[3] = qHTS of pediatric cancer cell lines to identify multiple opportunities for drug repurposing: Primary screen for NB1643 cells (AID 1347099); further: nearly all actives have a fitted effect of over 50% in size
In short: as §1

[4] = qHTS of pediatric cancer cell lines to identify multiple opportunities for drug repurposing: Primary screen for LAN-5 cells (AID 1347100)
In short: (§3)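 Cells (500-1,000/well) in growth media were settled 5 h at 37 degrees C, then given compounds for 48 h. Viability was read as CellTiter-Glo luminescence. Primary runs used MIPE at 11 points (0.78 nM-46 µM) and NPC at 8 points (0.59 nM-46 µM); follow-ups used 11 points.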

[5] = qHTS of pediatric cancer cell lines to identify multiple opportunities for drug repurposing: Primary screen for BT-12 cells (AID 1347101); further: nearly all actives have a fitted effect of over 25% in size
In short: as §2

[6] = qHTS of pediatric cancer cell lines to identify multiple opportunities for drug repurposing: Primary screen for Rh18 cells (AID 1347102); further: nearly all actives have a fitted effect of over 65% in size
In short: as §3

[7] = qHTS of pediatric cancer cell lines to identify multiple opportunities for drug repurposing: Primary screen for OHS-50 cells (AID 1347103); further: nearly all actives have a fitted effect of over 40% in size; further: potency means the concentration at half of the fitted maximal effect
In short: as §2

[8] = qHTS of pediatric cancer cell lines to identify multiple opportunities for drug repurposing: Primary screen for RD cells (AID 1347104); further: nearly all actives have a fitted effect of over 55% in size
In short: as §1

[9] = qHTS of pediatric cancer cell lines to identify multiple opportunities for drug repurposing: Primary screen for MG 63 (6-TG R) cells (AID 1347105); further: nearly all actives have a fitted effect of over 50% in size; further: potency means the concentration at half of the fitted maximal effect
In short: as §1

[10] = qHTS of pediatric cancer cell lines to identify multiple opportunities for drug repurposing: Primary screen for control Hh wild type fibroblast cells (AID 1347106);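 further: series mostly up to about 46 µM; a drop in luminescence marks cytotoxicity and a rise apparent proliferation; nearly all actives have a fitted effect of over 55% in size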
In short: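 Viability after 48 h compound treatment at 37C, 500-1,000 cells/well, read as ATP luminescence with CellTiter-Glo. Primary screens used 11-point (MIPE, 0.78 nM-46 µM) or 8-point (NPC, 0.59 nM-46 µM) final concentrations; follow-up screens used 11-point dilutions.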

| SMILES | Potency [1] | Potency [2] | Potency [3] | Potency [4] | Potency [5] | Potency [6] | Potency [7] | Potency [8] | Potency [9] | outcome [10] |
| --- | --- | --- | --- | --- | --- | --- | --- | --- | --- | --- |
| Cc1cccc(C)c1NC(=O)CN(CC(=O)O)CC(=O)O | inactive | inactive | inactive | inactive | inactive | inactive | inactive | inactive | inactive | inactive |
| CC(=O)CCC(=O)O | inactive | inactive | inactive | inactive | inactive | inactive | inactive | inactive | inactive | inactive |
| CN1[C@@H]2CC[C@H]1CC(OC(=O)C(O)c1ccccc1)C2 (some centres undefined) | inactive | inactive | inactive | inactive | inactive | inactive | inactive | inactive | inactive | inactive |
| CCCCOc1cc(C(=O)OCCN(CC)CC)ccc1N | inactive | inactive | inactive | inactive | inactive | inactive |  | inactive | inactive | inactive |
| C[C@]12C[C@H](O)[C@H]3[C@@H](CCC4=CC(=O)CC[C@@]43C)[C@@H]1CC[C@@H]2C(=O)CO | inactive | inactive | inactive | inactive | inactive | inactive |  | inactive | inactive | inactive |
| CCOC(=O)[C@H](CCc1ccccc1)N[C@@H](C)C(=O)N1C(=O)N(C)C[C@H]1C(=O)O | inactive | inactive | inactive | inactive | inactive |  | inactive | inactive | inactive | inactive |
| OCC(CO)N[C@H]1C[C@](O)(CO)[C@@H](O)[C@H](O)[C@H]1O | inactive | inactive | inactive | inactive | inactive | inactive | inactive | inactive | inactive | inactive |
| Cc1cccc(Nc2cc(Cl)nc(SCC(=O)O)n2)c1C | inactive | inactive | inactive | inactive | inactive |  |  | inactive | inactive | inactive |
| Cc1cc2nc3c(=O)[nH]c(=O)nc-3n(C[C@H](O)[C@H](O)[C@H](O)CO)c2cc1C | inactive | inactive | inactive | inactive | inactive | inactive | inactive | inactive | inactive | inactive |
| CC(C)(O)c1ccccc1CC[C@@H](SCC1(CC(=O)O)CC1)c1cccc(/C=C/c2ccc3ccc(Cl)cc3n2)c1 | inactive | inactive | inactive | inactive | inactive | inactive | inactive | inactive | inactive | inactive |
| C[C@@H]1CN(c2c(F)c(F)c3c(=O)c(C(=O)O)cn(C4CC4)c3c2F)C[C@H](C)N1 | inactive | inactive | inactive | inactive | inactive | inactive |  | inactive | inactive | inactive |
| Cc1ncc([N+](=O)[O-])n1CC(O)CCl (centres undefined) | inactive | inactive | inactive | inactive | inactive | inactive | inactive | inactive | inactive | inactive |
| O=C1N=C(O)CN1/N=C/c1ccc(-c2ccc([N+](=O)[O-])cc2)o1 | inactive | inactive | inactive | inactive | inactive | inactive | inactive | inactive | inactive | inactive |
| CCCCCCCCCCCCCCCC(=O)NCCO | inactive | inactive | inactive | inactive | inactive | inactive | inactive | inactive | inactive | inactive |
| COc1ccc2c(c1)C(=O)N(CCc1ccc(S(=O)(=O)NC(=O)NC3CCCCC3)cc1)C(=O)C2(C)C | inactive | inactive | inactive | inactive | inactive | inactive | inactive | inactive | inactive | inactive |
| COc1ccc2[nH]c(S(=O)Cc3ncc(C)c(OC)c3C)nc2n1 (centres undefined) | inactive | inactive | inactive | inactive | inactive | inactive | inactive | inactive | inactive | inactive |
| O=c1cc(CO)occ1O | inactive | inactive | inactive | inactive | inactive | inactive |  | inactive | inactive | inactive |
| CC1(C)S[C@@H]2[C@H](NC(=O)Cc3ccccc3)C(=O)N2[C@H]1C(=O)O (tested in a mixture with another compound) | inactive | inactive | inactive | inactive | inactive | inactive | inactive | inactive | inactive | inactive |
| C[C@H]1O[C@H](O[C@H]2[C@H](O)[C@@H](O)[C@@H](O[C@H]3[C@H](O)[C@@H](O)[C@H](O)O[C@@H]3CO)O[C@@H]2CO)[C@H](O)[C@@H](O)[C@@H]1N[C@H]1C=C(CO)[C@@H](O)[C@H](O)[C@H]1O | inactive | inactive | inactive | inactive | inactive |  | inactive | inactive |  | inactive |
| O=C(O)c1ccccc1-c1ccc(C(F)(F)F)cc1 | inactive | inactive | inactive | inactive | inactive |  | inactive | inactive | inactive | inactive |
| CC(=O)Oc1ccc(C2(c3ccc(OC(C)=O)cc3)C(=O)Nc3ccccc32)cc1 | inactive | inactive | inactive | inactive | inactive |  | 1100 nM (active) | inactive | 168 nM (active) | inactive |
